Assay outcomes deposited in PubChem by Broad Institute.
PGC1a acetyl inh: inhibitors of PGC1a acetylation signal, primary screen, cell-based, U2OS, AlphaScreen, inhibitor mode. AlphaScreen anti-acetyl-lysine; with virally co-expressed GCN5 acetyltransferase. inhibition, % at 15.6 µM. hit rate 0.17% among 350,000;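 active means every replicate shows inhibition of at least 40%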;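 further: 0% = neutral control wells and 100% = positive control wells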
AI-2 QS mod: Vibrio harveyi AI-2 quorum sensing modulators, primary screen, JMH597 strain, luminescence/OD600 ratio; activity change, % at 7.5 µM; Vibrio harveyi JMH597 AI-2 luminescence/OD600 ratio, 9 h; stronger effect = lower value; strain lacks LuxN and CqsS sensors; 0 = neutral-control median; hit rate 0.4% among 300,000; in the data active means activity change below about -75%, passing the limit was not always enough;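 further: luminescence divided by OD600 gain over 9 h not by final OD600 alone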
Statin myotox sup: suppressors of statin myotoxicity in C2C12 myotubes, primary screen, cell-based, single point, plate reader. C2C12 myotubes + simvastatin, ATP luminescence, 48 h; scaled: DMSO 0, geranylgeraniol control 100. rescue of ATP level, % at 7.49 µM. hit rate 0.78% among 330,000. AID 602340, 2012;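 active means mean ATP rescue above about 67%, or every replicate alone reaching that limit, limit read from the data, passing the limit was not always enough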;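 further: myotubes were challenged with 10 µM simvastatin during compound exposure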
HIF act: HIF pathway transcriptional activators, primary screen, cell-based, U2OS HRE-luciferase, luminescence; U2OS HRE-luciferase reporter; normalized: DMSO 0%, desferrioxamine 100%; activation, % at 7.5 µM (by protocol); hit rate 0.32% among 300,000;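 active means mean activation of at least 10% of the iron chelator positive control signal, with at least half of replicates also reaching 10%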
Rce1 inh: yeast Rce1p protease inhibitors, primary screen, biochemical, fluorescence, cell-free homogeneous | AID 2563, 2010 | CAAX prenyl protease 2 (Saccharomyces cerevisiae (strain ATCC 204508 / S288c)), Q03530 | yeast membranes, quenched prenylated peptide cleavage fluorescence | calls only | hit rate 0.27% among 290,000;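 active means fall in fluorescence gain of 50% or more versus controls, with final raw signal at or below 3038400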;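 further: plate controls were neutral control wells for no effect and wells lacking membranes for full effect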
Target sequence (Q03530 whole entry, looked up): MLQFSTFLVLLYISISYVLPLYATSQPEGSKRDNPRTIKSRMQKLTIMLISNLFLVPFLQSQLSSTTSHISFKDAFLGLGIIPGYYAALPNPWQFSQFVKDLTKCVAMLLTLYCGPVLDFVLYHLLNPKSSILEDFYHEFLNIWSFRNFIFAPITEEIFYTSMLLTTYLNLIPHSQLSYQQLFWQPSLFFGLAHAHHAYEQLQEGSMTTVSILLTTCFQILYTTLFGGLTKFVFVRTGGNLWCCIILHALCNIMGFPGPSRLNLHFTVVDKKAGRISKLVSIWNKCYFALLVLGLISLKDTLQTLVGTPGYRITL
The depositor's hits bear a star; i = inactive; · = no result shown; + = active, no number. In the library only some 1.3% were active in any assay of this set; here they are far more common.

SMILES	PGC1a acetyl inh	AI-2 QS mod	Statin myotox sup	HIF act	Rce1 inh
O=C(CC1CC1)Nc1ccc2c(c1)[C@H]1C[C@H](CC(=O)NC3CCCC3)O[C@H](CO)[C@H]1O2	-3	·	5	·	·
Cc1noc(C)c1NC(=O)Nc1cccc2c1O[C@@H](CN(C)C(=O)Nc1ccccc1)[C@@H](C)CN([C@H](C)CO)C2=O	6	·	-2	·	·
CCCCN1C(=S)SC(C)(C)C1/[N+]([O-])=C/c1cccnc1 (configuration not stated)	12	4	98*	0	i
Cc1ccc(S(=O)(=O)Nc2ccc3c(c2)CC(=O)N([C@@H](C)CO)C[C@H](C)[C@H](CN(C)Cc2ccc(-c4ccccc4)cc2)O3)cc1	0	·	16	·	·
O=C(CN1C(=O)c2ccccc2S1(=O)=O)Nc1cccnc1	3	-31	10	-1	i
Cc1nn(C)cc1CNC(=O)Nc1ccc(Br)cc1Cl	-4	21	4	0	i
C[C@H](CO)N1C[C@H](C)[C@H](CN(C)S(=O)(=O)c2ccc(F)cc2)Oc2ccc(NS(=O)(=O)c3ccc(Cl)cc3)cc2C1=O	8	·	41	·	·
COc1ccccc1N(CC(=O)Nc1ccc2c(c1)OCCO2)S(C)(=O)=O	-5	8	122*	0	i
COc1cccc(C2NC(=S)NC3=C2CCc2ccccc23)c1 (configuration not stated)	·	12	·	0	i
C[C@@H]1CN([C@@H](C)CO)C(=O)Cc2cc(NC(=O)Nc3cccc4ccccc34)ccc2O[C@@H]1CN(C)Cc1ccccc1	·	·	0	·	·
CCn1c(C)nc2cc(C(=O)N/N=C/c3cccc(O)c3O)ccc21	16	-12	·	43*	i
COc1ccc(OC)c(/C=N\NC(=O)c2ccc(-c3ccccc3)cc2)c1	·	-2	·	·	i
COc1cc([C@@H]2c3cc4c(cc3[C@H](O)[C@H]3COC(=O)[C@H]23)OCO4)cc(OC)c1OC	-2	22	-45	4	i
CCc1c(C)sc(NC(=O)c2ccco2)c1C(=O)N1CCCCC1	8	20	116*	0	i
CCCC(=O)N1CCC2(CC1)CN(S(=O)(=O)c1ccc(C)cc1)[C@@H](CO)c1[nH]c3cc(OC)ccc3c12	-6	·	·	·	·
CC(C)NC(=O)N(C)C[C@H]1Oc2c(NS(=O)(=O)c3ccc(F)cc3)cccc2C(=O)N([C@H](C)CO)C[C@H]1C	-7	·	2	·	·
O=C(NCCc1c[nH]c2ccccc12)OCCSS(=O)(=O)O	·	14	4	-1	+
C=CCNC(=O)/C(=C/c1cn(-c2ccccc2)nc1-c1cccc([N+](=O)[O-])c1)NC(=O)c1ccccc1	·	18	·	230*	i
O=C(NCc1ccccc1Cl)c1cnccn1	16	5	67*	0	i
O=C(COc1ncnc2cc([N+](=O)[O-])ccc12)NC(=O)NC1CCCCC1	3	26	6	0	+
O=C(C[C@H]1CC[C@H]2[C@@H](COC[C@@H](O)CN2S(=O)(=O)c2cccc(Cl)c2)O1)Nc1ccc(-c2ccccc2)cc1	12	·	9	·	·
Cc1ccc(S(=O)(=O)Nc2ccc3c(c2)CC(=O)N([C@@H](C)CO)C[C@H](C)[C@@H](CN(C)Cc2ccc(-c4ccccc4)cc2)O3)cc1	-5	·	129*	·	·
CC1=C(C(=O)NCc2ccccc2)C(c2cccs2)NC(=S)N1 (configuration not stated)	1	15	98*	0	i
CO[C@H]1CN(C)C(=O)c2cc(NC(=O)c3nc4ccccc4s3)ccc2OC[C@@H](C)N(Cc2cccnc2)C[C@@H]1C	2	·	12	·	·
C[C@H](CO)N1C[C@H](C)[C@@H](CN(C)Cc2ccc(Cl)c(Cl)c2)Oc2ccc(NS(=O)(=O)c3ccc(F)cc3)cc2CC1=O	3	·	112*	·	·
SMILES	PGC1a acetyl inh	AI-2 QS mod	Statin myotox sup	HIF act	Rce1 inh
O=C(C[C@@H]1CC[C@@H](NC(=O)Cc2cccnc2)[C@H](CO)O1)Nc1ccccc1	4	·	·	·	·
O=C(CN1CCCCCC1)Nc1cccc([N+](=O)[O-])c1	-7	0	-9	0	i
CC(=O)c1cccc(OCc2cc(C(=O)N(C)Cc3nccs3)no2)c1	·	·	-8	·	·
CN(C)CCN1C(=O)NC(C)(c2ccc([N+](=O)[O-])cc2)C1=O (configuration not stated)	4	8	6	0	i
C[C@@H]1CN([C@H](C)CO)C(=O)Cc2cc(NC(=O)CCC(F)(F)F)ccc2O[C@@H]1CN(C)S(C)(=O)=O	8	·	21	·	·
COc1cccc(/C=N/NC(=O)c2ccc([N+](=O)[O-])cc2Cl)c1O	·	10	·	11*	i
O=C(C[C@H]1CC[C@@H]2NC[C@@H](O)COC[C@H]2O1)Nc1nccs1	0	·	12	·	·
COc1ccc2c(Cl)c(-c3nnc(SCC(=O)c4ccccc4)n3C)sc2c1	-6	-1	116*	0	i
CC(C)CC#Cc1ccc2c(c1)O[C@H](CN(C)C(=O)CC1CC1)[C@H](C)CN([C@@H](C)CO)S2(=O)=O	-1	·	-15	·	·
CCc1ccc(NCc2nc(-c3ccccc3)no2)cc1	-2	-96*	·	0	i
COc1cccc(C(=O)Nc2ccc(N(C)C)cc2)c1OC	-10	12	90*	-27	i
C[C@H](CO)N1C[C@H](C)[C@H](CN(C)S(=O)(=O)c2ccc(F)cc2)OCCCC[C@H](C)Oc2ccc(NS(C)(=O)=O)cc2C1=O	4	·	105*	·	·
CC(Oc1ccc2c3c(c(=O)oc2c1)CCCC3)C(=O)NCC(O)c1ccccc1 (configuration not stated)	3	8	-3	64*	i
CC1CCN(C(=O)C2CCN(S(=O)(=O)c3ccc(-n4cnnn4)cc3)CC2)CC1	1	21	13	-1	+
COc1ccccc1/C=C/C=N/NC(=O)CN1CCN(S(=O)(=O)c2ccc(C)cc2)CC1	·	33	·	0	+
COc1cc2c(cc1OC)C(c1ccccc1)N(S(C)(=O)=O)CC2 (configuration not stated)	·	23	9	28*	i
CCC(=O)N(CC)c1nc(-c2ccc(OC)cc2)cs1	48*	18	8	3	i
COc1cccc(NC(=O)c2cccc(OC)c2OC)c1	-7	27	116*	-10	i
